Source: PubChem BioAssay (Tox21)
Results filed as inconclusive are left out. Calls of active or inactive are those of the source. Unless noted, the call rests on the fitted dose curve; in most records, active means well fitted curve in the direction sought with a large enough effect in the repeat runs; inconclusive means weak or mixed curves; inactive means no such curve, though single readings can be large; an effect the other way counts as inactive or inconclusive.

Key:
[1] = target: Thyrotropin-releasing hormone receptor (Homo sapiens) (UniProt P34981); experiment: qHTS assay to identify small molecule agonists of the thyrotropin-releasing hormone receptor (TRHR) signaling pathway (AID 1346891; calls by dose curve;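 further: HEK293 cells expressing TRHR with calcium dye readout; series mostly up to about 58 µM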)
Summary of the method: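 In 1536-format, 1500 TRHR-Hek293 cells per well grew 18 h, took up calcium dye for 2 h at 37 °C, received compound, and were read kinetically; 15-point titrations, triplicates.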

[2] = Caspase-3/7 induction in HepG2 cells by small molecules, qHTS assay (AID 1346978); further: nearly all actives have a fitted effect of over 15% in size; further: potency means the concentration at half of the fitted maximal effect
Summary of the method: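 Caspase-3/7 induction was measured by Caspase-Glo 3/7 luminescence (30 min, room temperature) after a 17 hr compound exposure of wild-type HepG2 cells seeded at 2,000 per well and pre-incubated 5 hr.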

[3] = Caspase-3/7 induction in CHO-K1 cells by small molecules, qHTS cell viability counter screen (AID 1346979); further: nearly all actives have a fitted effect of over 35% in size; further: potency means the concentration at half of the fitted maximal effect
Summary of the method: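 To flag cytotoxic compounds, treated CHO-K1 wild-type cells were given CellTiter-Fluor at 16hr and read fluorescently after 1hr at 37C; the caspase-3/7 luminescence was measured in these same wells.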

[4] = Caspase-3/7 induction in CHO-K1 cells by small molecules, qHTS assay (AID 1346980); further: nearly all actives have a fitted effect of over 15% in size
Summary of the method: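 Luminescent Caspase-Glo 3/7 read (30min, room temperature) quantified apoptosis induction. Cells were wild-type CHO-K1, treated with compound for 17hr at 37 C and 5% CO2.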

[5] = target: Nuclear receptor subfamily 1 group I member 2 (Homo sapiens) (UniProt O75469); experiment: Human pregnane X receptor (PXR) small molecule agonists, qHTS assay (AID 1346982); further: nearly all actives have a fitted effect of over 35% in size; further: potency means the concentration at half of the fitted maximal effect
Summary of the method: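 After plating in 5% charcoal-stripped FBS and a 5 hr rest, PXR-Luc HepG2 cells received compounds in DMSO. Following 24 hr at 37 C, ONE-Glo was added and light output read.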

[6] = target: Cytochrome P450 2D6 (Homo sapiens) (UniProt P10635); experiment: Cytochrome P450 Family 2 Subfamily D Member 6 (CYP2D6) small molecule antagonists: luciferase reporter qHTS assay (AID 1671196); further: nearly all actives have a fitted effect of over 50% in size; further: potency means the concentration at half of the fitted maximal effect; on activity change, negative = inhibition: series mostly up to about 120 µM
Summary of the method: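 Quantitative HTS of Tox21 chemicals against CYP2D6 using a luminescent proluciferin substrate. After NADPH addition, 1 h room-temperature reaction; luminescence recorded 20 min post detection reagent.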

[7] = target: Cytochrome P450 2C19 (Homo sapiens) (UniProt P33261); experiment: Cytochrome P450 Family 2 Subfamily C Member 19 (CYP2C19) small molecule antagonists: luciferase reporter qHTS assay (AID 1671197); further: nearly all actives have a fitted effect of over 65% in size; further: potency means the concentration at half of the fitted maximal effect; on activity change, negative = inhibition: series mostly up to about 120 µM
Summary of the method: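 Compounds were tested on CYP2C19 activity via proluciferin conversion to luciferin. The 37C, 1 h reaction followed NADPH addition; detection reagent stopped it.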

[8] = target: Cytochrome P450 2C9 (Homo sapiens) (UniProt P11712); experiment: Cytochrome P450 Family 2 Subfamily C Member 9 (CYP2C9) small molecule antagonists: luciferase reporter qHTS assay (AID 1671198); further: nearly all actives have a fitted effect of over 50% in size; further: potency means the concentration at half of the fitted maximal effect; on activity change, negative = inhibition: series mostly up to about 120 µM
Summary of the method: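 Enzyme-substrate mix preincubated with compound 10 min at room temperature; reaction started with NADPH regeneration solution, 1 h 37C. Luminescent luciferin product read after 20 min detection reagent.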

[9] = target: Cytochrome P450 1A2 (Homo sapiens) (UniProt P05177); experiment: Cytochrome P450 Family 1 Subfamily A Member 2 (CYP1A2) small molecule antagonists: luciferase reporter qHTS assay (AID 1671199); further: nearly all actives have a fitted effect of over 50% in size; further: potency means the concentration at half of the fitted maximal effect; on activity change, negative = inhibition: series mostly up to about 120 µM
Summary of the method: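 Quantitative high-throughput format using the P450-Glo CYP1A2 system. Reaction initiated by NADPH regeneration solution, 1 h at room temperature, then stopped with detection reagent; luminescence measured 20 min later.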

[10] = target: Voltage-gated inwardly rectifying potassium channel KCNH2 (Homo sapiens) (UniProt Q12809); experiment: Human Ether-a-go-go-Related Gene (hERG) channel small molecule antagonists: fluorescence cell-based qHTS assay (AID 1671200); further: nearly all actives have a fitted effect of over 50% in size; further: potency means the concentration at half of the fitted maximal effect;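 on activity change, negative = inhibition: hERG-expressing U2OS cells given a thallium stimulus after FluxOR II dye loading; series mostly up to about 77 µM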
Summary of the method: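 Measured: Tl+ flux via fluorescence (480/540 nm) in hERG-expressing U2OS cells after 1 h dye loading at room temperature.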

[11] = target: Cytochrome P450 3A4 (Homo sapiens) (UniProt P08684); experiment: Cytochrome P450 Family 3 Subfamily A Member 4 (CYP3A4) small molecule antagonists: luciferase reporter qHTS assay (AID 1671201); further: nearly all actives have a fitted effect of over 50% in size; further: potency means the concentration at half of the fitted maximal effect; on activity change, negative = inhibition: series mostly up to about 120 µM
Summary of the method: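 Setup: enzyme-substrate mix, compound pin transfer, 10 min RT. Reaction: NADPH regeneration solution, 1 h RT. Readout: detection reagent stops turnover, luminescence measured after 20 min, expressed in relative luminescence units.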

[12] = Caspase-3/7 induction in HepG2 cells by small molecules, qHTS cell viability counter screen (AID 1346981); further: series mostly up to about 92 µM; nearly all actives have a fitted effect of over 30% in size
Summary of the method: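 The parent HepG2 line is plated at 2,000 cells per well and rested 5 hr before compound pinning from DMSO stocks. Following a 16-hr treatment at 37 C, a fluorogenic live-cell substrate (CellTiter-Fluor) reports viability after 1 hr.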

[13] = target: Nuclear receptor subfamily 1 group I member 2 (Homo sapiens) (UniProt O75469); experiment: Human pregnane X receptor (PXR) activation by small molecules, qHTS assay (AID 1346985); further: nearly all actives have a fitted effect of over 40% in size
Summary of the method: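 DPX-2 cells (HepG2 co-transfected with a PXR response element and a CYP3A4-promoter luciferase construct) were seeded at 2,000 per well, rested 5 hr at 37C, then exposed to DMSO-dissolved compounds for 24 hr. Activation was read as luciferase luminescence.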

[14] = target: Nuclear receptor subfamily 1 group I member 2 (Rattus norvegicus) (UniProt Q9R1A7); experiment: Rat pregnane X receptor (rPXR) activation by small molecules, qHTS assay (AID 1346983); settings: rPXR luciferase reporter cells, One-Glo luminescence, 24 h; max activation: stronger effect = higher value; further: nearly all actives have a fitted effect of over 20% in size
Summary of the method: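 Luminescent readout (One-Glo luciferase, 30 min room temperature) followed 24 hr compound treatment at 37 C of rPXR cells plated 2,000 per well and preincubated 5hr; qHTS format with compounds delivered in DMSO.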

[15] = target: Nuclear receptor subfamily 1 group I member 2 (Homo sapiens) (UniProt O75469); experiment: CYP3A4 induction through human pregnane X receptor (PXR) by small molecules, qHTS assay (AID 1346984); further: nearly all actives have a fitted effect of over 40% in size
Summary of the method: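 Human PXR activation is tracked via CYP3A4 promoter-luciferase in DPX-2 (HepG2) cells. Compounds treat cells for 24hr at 37C, and luminescence is read after One-Glo.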
On the % scale 0 is the no-effect control and ±100 the full control effect.

Sequence of Cytochrome P450 3A4 (Homo sapiens) (P08684 whole entry, looked up): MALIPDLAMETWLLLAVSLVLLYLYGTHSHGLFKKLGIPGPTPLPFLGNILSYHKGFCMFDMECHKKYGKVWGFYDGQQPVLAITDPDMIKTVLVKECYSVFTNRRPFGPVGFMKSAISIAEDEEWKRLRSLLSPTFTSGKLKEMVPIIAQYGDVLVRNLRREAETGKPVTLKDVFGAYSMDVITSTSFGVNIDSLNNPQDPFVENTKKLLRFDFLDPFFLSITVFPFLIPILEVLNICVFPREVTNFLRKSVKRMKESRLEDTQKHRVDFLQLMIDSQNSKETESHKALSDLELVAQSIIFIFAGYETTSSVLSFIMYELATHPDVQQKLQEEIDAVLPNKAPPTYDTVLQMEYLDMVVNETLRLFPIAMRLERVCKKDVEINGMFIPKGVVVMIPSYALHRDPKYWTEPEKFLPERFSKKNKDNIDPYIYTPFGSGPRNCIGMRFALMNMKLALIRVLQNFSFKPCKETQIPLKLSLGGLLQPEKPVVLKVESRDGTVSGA
Sequence of Cytochrome P450 2D6 (Homo sapiens) (P10635 whole entry, looked up): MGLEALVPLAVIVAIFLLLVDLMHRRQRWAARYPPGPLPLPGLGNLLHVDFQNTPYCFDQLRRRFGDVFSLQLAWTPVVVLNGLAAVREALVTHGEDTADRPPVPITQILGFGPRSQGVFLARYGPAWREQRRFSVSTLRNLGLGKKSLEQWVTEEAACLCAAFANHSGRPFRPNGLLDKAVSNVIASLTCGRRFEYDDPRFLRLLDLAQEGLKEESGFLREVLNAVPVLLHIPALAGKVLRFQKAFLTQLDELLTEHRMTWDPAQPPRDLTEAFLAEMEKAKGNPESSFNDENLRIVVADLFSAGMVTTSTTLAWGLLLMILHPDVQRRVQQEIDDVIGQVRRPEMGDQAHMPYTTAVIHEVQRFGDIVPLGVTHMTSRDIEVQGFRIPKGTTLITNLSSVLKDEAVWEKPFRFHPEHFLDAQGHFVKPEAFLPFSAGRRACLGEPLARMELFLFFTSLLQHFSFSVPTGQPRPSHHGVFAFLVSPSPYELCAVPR
Sequence of Cytochrome P450 2C9 (Homo sapiens) (P11712 whole entry, looked up): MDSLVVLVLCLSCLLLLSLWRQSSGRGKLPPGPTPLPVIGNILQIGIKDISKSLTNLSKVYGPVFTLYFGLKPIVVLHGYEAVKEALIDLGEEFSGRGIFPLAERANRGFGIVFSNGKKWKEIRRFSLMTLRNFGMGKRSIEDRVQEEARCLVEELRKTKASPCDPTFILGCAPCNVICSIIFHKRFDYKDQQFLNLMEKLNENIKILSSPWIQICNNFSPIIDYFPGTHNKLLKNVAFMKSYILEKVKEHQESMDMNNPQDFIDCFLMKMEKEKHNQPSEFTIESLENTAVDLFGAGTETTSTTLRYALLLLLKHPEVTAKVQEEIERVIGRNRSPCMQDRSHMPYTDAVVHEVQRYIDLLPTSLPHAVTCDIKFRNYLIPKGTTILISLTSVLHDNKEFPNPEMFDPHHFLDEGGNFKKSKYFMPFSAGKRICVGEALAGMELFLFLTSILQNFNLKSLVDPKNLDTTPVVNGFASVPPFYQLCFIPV
Sequence of Thyrotropin-releasing hormone receptor (Homo sapiens) (P34981 whole entry, looked up): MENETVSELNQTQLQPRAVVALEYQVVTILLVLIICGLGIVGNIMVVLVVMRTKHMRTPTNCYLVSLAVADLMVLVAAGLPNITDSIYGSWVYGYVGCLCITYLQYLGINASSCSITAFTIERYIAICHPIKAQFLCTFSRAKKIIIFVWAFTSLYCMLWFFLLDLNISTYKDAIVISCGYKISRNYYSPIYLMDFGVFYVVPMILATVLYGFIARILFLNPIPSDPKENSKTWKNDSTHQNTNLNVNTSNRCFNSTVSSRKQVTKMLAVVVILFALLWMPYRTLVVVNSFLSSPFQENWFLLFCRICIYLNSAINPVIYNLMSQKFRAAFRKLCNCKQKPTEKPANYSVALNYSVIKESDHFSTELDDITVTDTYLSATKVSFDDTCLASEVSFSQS
Sequence of Voltage-gated inwardly rectifying potassium channel KCNH2 (Homo sapiens) (Q12809 whole entry, looked up): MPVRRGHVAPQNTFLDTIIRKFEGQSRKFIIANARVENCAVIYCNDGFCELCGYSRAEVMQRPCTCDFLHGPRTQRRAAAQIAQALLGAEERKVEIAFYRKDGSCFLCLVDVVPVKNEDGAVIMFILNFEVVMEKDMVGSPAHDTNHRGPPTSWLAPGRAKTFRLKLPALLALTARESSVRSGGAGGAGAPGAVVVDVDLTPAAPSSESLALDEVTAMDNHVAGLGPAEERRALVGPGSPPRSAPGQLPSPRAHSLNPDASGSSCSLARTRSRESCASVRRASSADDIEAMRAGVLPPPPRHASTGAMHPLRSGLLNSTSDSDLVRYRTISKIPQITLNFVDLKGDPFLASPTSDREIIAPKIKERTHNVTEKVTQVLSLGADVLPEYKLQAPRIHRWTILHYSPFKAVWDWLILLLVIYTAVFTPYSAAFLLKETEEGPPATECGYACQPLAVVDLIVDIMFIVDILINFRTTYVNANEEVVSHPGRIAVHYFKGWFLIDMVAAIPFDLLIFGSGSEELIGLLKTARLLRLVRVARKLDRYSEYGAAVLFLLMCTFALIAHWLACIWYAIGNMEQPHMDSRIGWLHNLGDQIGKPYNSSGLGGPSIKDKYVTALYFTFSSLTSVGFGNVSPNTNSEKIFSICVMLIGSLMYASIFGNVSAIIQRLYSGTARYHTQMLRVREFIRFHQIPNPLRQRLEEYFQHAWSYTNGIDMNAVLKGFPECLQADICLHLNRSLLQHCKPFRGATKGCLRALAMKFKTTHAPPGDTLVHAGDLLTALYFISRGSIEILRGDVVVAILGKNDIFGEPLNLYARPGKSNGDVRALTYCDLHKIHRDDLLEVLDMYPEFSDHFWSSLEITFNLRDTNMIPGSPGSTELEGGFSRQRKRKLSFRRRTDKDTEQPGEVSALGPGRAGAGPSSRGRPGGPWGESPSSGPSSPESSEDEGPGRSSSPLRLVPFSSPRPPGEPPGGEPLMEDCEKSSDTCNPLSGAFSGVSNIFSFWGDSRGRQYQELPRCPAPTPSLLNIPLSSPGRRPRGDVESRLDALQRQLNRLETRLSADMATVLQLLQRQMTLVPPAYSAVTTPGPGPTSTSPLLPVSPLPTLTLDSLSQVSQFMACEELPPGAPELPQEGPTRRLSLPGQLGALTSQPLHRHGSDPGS
Sequence of Cytochrome P450 2C19 (Homo sapiens) (P33261 whole entry, looked up): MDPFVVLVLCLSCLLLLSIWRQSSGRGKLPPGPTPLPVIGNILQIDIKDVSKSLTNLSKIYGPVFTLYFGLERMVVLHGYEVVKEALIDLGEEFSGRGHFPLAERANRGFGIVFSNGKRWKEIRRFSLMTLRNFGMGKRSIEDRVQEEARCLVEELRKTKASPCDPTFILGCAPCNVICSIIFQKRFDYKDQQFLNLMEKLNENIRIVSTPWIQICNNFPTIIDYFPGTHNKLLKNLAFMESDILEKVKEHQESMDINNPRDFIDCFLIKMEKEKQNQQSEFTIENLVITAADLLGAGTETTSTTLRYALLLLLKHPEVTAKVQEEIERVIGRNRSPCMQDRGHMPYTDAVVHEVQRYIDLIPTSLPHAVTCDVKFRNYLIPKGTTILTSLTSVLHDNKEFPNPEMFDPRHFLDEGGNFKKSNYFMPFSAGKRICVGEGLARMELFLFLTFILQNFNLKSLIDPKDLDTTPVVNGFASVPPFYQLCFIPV
Sequence of Nuclear receptor subfamily 1 group I member 2 (Homo sapiens) (O75469 whole entry, looked up): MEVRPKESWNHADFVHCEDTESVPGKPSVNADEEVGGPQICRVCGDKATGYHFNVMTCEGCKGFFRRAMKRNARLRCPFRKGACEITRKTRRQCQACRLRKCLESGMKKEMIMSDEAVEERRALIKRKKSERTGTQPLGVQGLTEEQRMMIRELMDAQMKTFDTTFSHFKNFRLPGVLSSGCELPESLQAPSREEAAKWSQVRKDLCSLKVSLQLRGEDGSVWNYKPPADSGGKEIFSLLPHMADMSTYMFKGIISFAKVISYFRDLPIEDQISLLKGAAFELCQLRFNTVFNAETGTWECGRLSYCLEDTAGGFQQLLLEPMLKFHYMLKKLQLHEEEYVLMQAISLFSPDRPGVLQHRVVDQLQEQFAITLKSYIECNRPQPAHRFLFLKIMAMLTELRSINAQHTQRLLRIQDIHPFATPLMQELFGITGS
Sequence of Cytochrome P450 1A2 (Homo sapiens) (P05177 whole entry, looked up): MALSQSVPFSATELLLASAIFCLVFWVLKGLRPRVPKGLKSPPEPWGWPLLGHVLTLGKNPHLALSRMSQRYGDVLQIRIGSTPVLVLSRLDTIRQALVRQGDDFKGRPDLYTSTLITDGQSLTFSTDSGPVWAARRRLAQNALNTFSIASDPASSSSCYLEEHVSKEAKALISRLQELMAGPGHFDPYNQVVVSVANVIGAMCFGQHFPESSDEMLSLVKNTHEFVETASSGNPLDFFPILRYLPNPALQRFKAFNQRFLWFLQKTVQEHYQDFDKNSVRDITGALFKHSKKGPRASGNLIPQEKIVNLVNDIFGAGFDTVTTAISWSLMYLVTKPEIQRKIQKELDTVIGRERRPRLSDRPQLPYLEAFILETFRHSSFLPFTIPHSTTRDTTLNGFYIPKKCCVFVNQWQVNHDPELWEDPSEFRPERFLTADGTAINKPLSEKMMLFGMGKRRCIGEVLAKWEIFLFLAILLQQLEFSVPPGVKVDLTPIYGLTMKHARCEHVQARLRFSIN
Sequence of Nuclear receptor subfamily 1 group I member 2 (Rattus norvegicus) (Q9R1A7 whole entry, looked up): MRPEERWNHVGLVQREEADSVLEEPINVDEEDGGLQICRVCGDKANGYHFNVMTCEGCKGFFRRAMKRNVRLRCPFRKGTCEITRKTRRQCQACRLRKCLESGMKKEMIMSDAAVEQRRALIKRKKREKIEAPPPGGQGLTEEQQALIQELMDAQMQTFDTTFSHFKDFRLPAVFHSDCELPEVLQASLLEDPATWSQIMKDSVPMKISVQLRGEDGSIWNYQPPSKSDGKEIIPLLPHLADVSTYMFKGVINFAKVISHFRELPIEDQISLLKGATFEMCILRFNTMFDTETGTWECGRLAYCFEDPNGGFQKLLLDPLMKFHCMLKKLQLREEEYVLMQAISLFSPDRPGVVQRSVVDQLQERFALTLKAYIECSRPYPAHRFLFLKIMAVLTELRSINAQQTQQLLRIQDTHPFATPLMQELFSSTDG

CCOC(=O)c1ccccc1OC
active: Potency [7] 79.6 µM | Potency [9] 35.6 µM
inactive: Potency [1] | Potency [2] | Potency [3] | outcome [4] | Potency [5] | Potency [6] | Potency [8] | Potency [10] | Potency [11]

CC1(C)C2=CCCC(C)(C)[C@]23CC[C@H]1C3
inactive: Potency [1] | Potency [2] | Potency [3] | outcome [4] | Potency [12] | Potency [10]
active: Potency [5] 54.5 µM | Potency [8] 79.6 µM | Potency [11] 35.6 µM

O=C1OCCN1/N=C/c1ccc([N+](=O)[O-])o1
inactive: Potency [1] | Potency [2] | outcome [4] | Potency [12] | Potency [5] | Potency [13]

Cc1ccc(Nc2nccc(N(C)c3ccc4c(C)n(C)nc4c3)n2)cc1S(N)(=O)=O
inactive: Potency [1] | Potency [2] | outcome [4] | Potency [6] | Potency [7] | Potency [9] | Potency [10]
active: Potency [3] 26.6 µM | Potency [5] 2.66 µM | Potency [8] 15.5 µM

Cc1occc1C(=O)Nc1ccc(C(=O)N2CCC(F)(F)/C(=C\C(=O)N3CCC(N4CCCCC4)CC3)c3ccccc32)cc1
inactive: Potency [1] | Potency [2] | Potency [3] | outcome [4] | Potency [7]
active: Potency [5] 19.1 µM | Potency [6] 2.79 µM | Potency [9] 9.9 µM | Potency [10] 6.09 µM | Potency [11] 0.394 µM

Cn1c(=O)c2c(ncn2CC(=O)O)n(C)c1=O
inactive: Potency [1] | Potency [2] | Potency [3] | outcome [4] | Potency [12] | Potency [5] | Potency [6] | Potency [8] | Potency [9] | Potency [10] | Potency [11]

C[C@]12CCC(=O)C=C1C=C[C@@H]1[C@@H]2CC[C@@]2(C)[C@H]1CC[C@@]21CCC(=O)O1
inactive: Potency [1] | Potency [2] | outcome [4] | Potency [12] | Potency [5] | max activation [14] 4.49% | Potency [15] | Potency [13] | Potency [6] | Potency [9] | Potency [10] | Potency [11]
active: Potency [7] 1.1 µM

CCCC(=O)O[C@]1(C(=O)COC(=O)CC)CC[C@H]2[C@@H]3CCC4=CC(=O)CC[C@]4(C)[C@H]3[C@@H](O)C[C@@]21C
inactive: activation [1] -0.132% [at 11.8 µM] | caspase activation [2] -2.33% [at 19 µM] | activity change, negative = cytotoxicity [3] 11.7% [at 19 µM] | caspase-3/7 activation [4] 1.2% [at 19 µM] | activity change, negative = cytotoxicity [12] 3.19% [at 19 µM] | activation [5] -1.9% [at 19 µM] | activity change, negative = inhibition [7] -11.3% [at 23.6 µM] | activity change, negative = inhibition [8] 11.6% [at 23.6 µM] | activity change, negative = inhibition [10] 4.88% [at 15.8 µM]

CC(=O)OCC(=O)[C@H]1CC[C@H]2[C@@H]3CCC4=CC(=O)CC[C@]4(C)[C@H]3CC[C@]12C
inactive: Potency [1] | Potency [2] | Potency [3] | outcome [4] | Potency [12] | Potency [5] | Potency [15] | Potency [13] | Potency [9] | Potency [10] | Potency [11]
active: Potency [7] 9.77 µM | Potency [8] 7.76 µM

CC(C)CCCCCOC(=O)CCCCC(=O)OCCCCCC(C)C
inactive: Potency [1] | Potency [2] | Potency [3] | outcome [4] | Potency [12] | Potency [6] | Potency [7] | Potency [10]
active: Potency [8] 63.3 µM

CC(=N\O)/C(C)=N/O
active: Potency [9] 35.6 µM
inactive: Potency [1] | Potency [2] | Potency [3] | outcome [4] | Potency [12] | Potency [5] | Potency [8] | Potency [10] | Potency [11]

CC(C)(C)C(=O)O
inactive: Potency [1] | Potency [2] | Potency [3] | outcome [4] | Potency [12] | Potency [5] | Potency [8] | Potency [10] | Potency [11]

CO[Si](C)(OC)OC
inactive: Potency [1] | Potency [2] | Potency [3] | outcome [4] | Potency [12] | Potency [5] | Potency [6] | Potency [7] | Potency [8] | Potency [10]
active: Potency [11] 4.91 µM

CC(C)OCC1CO1 (stereo not given)
inactive: Potency [1] | Potency [2] | Potency [3] | outcome [4] | Potency [12] | Potency [5] | Potency [6] | Potency [7] | Potency [8] | Potency [9] | Potency [10] | Potency [11]

C(=C\c1ccccc1)/CN1CCN(C(c2ccccc2)c2ccccc2)CC1
inactive: Potency [1] | Potency [2] | outcome [4] | Potency [12]

CCCOc1ccc(S(=O)(=O)N2CCN(CC)CC2)cc1-c1nc2c(CC)n(Cc3ccccn3)nc2c(=O)[nH]1
active: Potency [5] 10.9 µM | Potency [7] 71 µM | Potency [8] 3.17 µM | Potency [10] 21.9 µM | Potency [11] 0.399 µM
inactive: Potency [1] | Potency [2] | Potency [3] | outcome [4] | Potency [6] | Potency [9]

CCOC(=N)CC(=O)OCC
inactive: Potency [1] | Potency [2] | Potency [3] | outcome [4] | Potency [12] | Potency [5] | Potency [8] | Potency [10] | Potency [11]

O=c1[nH]c2ccc(S(=O)CCN3CCC(Cc4ccc(F)cc4)CC3)cc2o1 (stereo not given)
active: Potency [3] 54.5 µM | Potency [6] 35.6 µM | Potency [7] 56.4 µM | Potency [10] 4.36 µM
inactive: Potency [1] | Potency [2] | outcome [4] | Potency [5] | Potency [8]

COc1ccc(C(=O)c2cccc(O)c2)c(OC)c1
active: Potency [5] 61 µM | Potency [7] 3.55 µM | Potency [11] 31.7 µM
inactive: Potency [1] | Potency [2] | Potency [3] | outcome [4] | Potency [8] | Potency [10]

O=C(CCCCCCC(=O)Nc1ccccc1)NO
inactive: Potency [1] | Potency [15] | Potency [13] | Potency [10] | Potency [11]
active: Potency [2] 4.22 µM | Potency [3] 13.3 µM | Potency [5] 7.5 µM | Potency [6] 5.49 µM | Potency [7] 7.76 µM
